Experimental data: paper PMC5540273 (PLoS ONE, 2017)

What was measured:
Conditions in all cases: concentration: 1 μM, replicates: in singlicate; n = 1
ERK4 = system: T1, ERK4
T1 construct: gene MAPK4

ERK5 = system: T2, ERK5
T2 construct: gene MAPK7

ERK8 = system: T3, ERK8
T3 construct: gene MAPK15

ERN1 = system: ERN1
FAK = system: T4, FAK
T4 construct: gene PTK2

FER = system: FER
FES = system: FES
FGFR1 = system: FGFR1
FGFR2 = system: FGFR2
FGFR3 = system: FGFR3
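Also: KINOMEscan kinase panel screen.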

Structure (SMILES)	%Inh (ERK4) [%]	%Inh (ERK5) [%]	%Inh (ERK8) [%]	%Inh (ERN1) [%]	%Inh (FAK) [%]	%Inh (FER) [%]	%Inh (FES) [%]	%Inh (FGFR1) [%]	%Inh (FGFR2) [%]	%Inh (FGFR3) [%]
Cc1ccc(NC(=O)c2cccc(C#N)c2)cc1-c1ccc(C(=O)Nc2ccncc2)cc1 [GSK1398463]	25	96.8	38	15	0	3	17	10	17	33
CCc1nc(-c2cccc(C)c2)c(-c2ccnc(NC(=O)c3ccccc3)c2)s1	2	9	0	23	0	0	32	11	0	0
NC(=O)c1sc(-n2cnc3ccccc32)cc1OCc1ccccc1F [GSK1024306]	0	0	26	0	0	20	0	0	0	4
O=C(c1ccc(-c2cc(-c3c[nH]nc3-c3ccccn3)ccn2)cc1)N1CCCC1 [GW792479]	0	23	0	0	47	0	5	3	1	3
COc1ccc(-c2oc3ncnc(N)c3c2-c2ccc(OC)cc2)cc1 [SB-589132]	27	0	0	18	0	5	0	0	3	0
Clc1ccc(-c2cc(-c3c[nH]nc3-c3ccccn3)ccn2)cc1 [GW681251]	6	0	0	0	0	9	0	0	0	1
COc1cc2c(Nc3cccc(NC(=O)c4ccccc4)c3)ncnc2cc1OCCCN1CCOCC1 [GSK223810]	0	0	0	23	0	0	0	18	11	22
Nc1nc(-c2ccc3c(N)n[nH]c3c2)cc(N2CCC[C@@H](C(=O)Nc3ccccc3)C2)n1.O=C(O)C(F)(F)F.O=C(O)C(F)(F)F [GSK2288359]	16	0	0	23	0	0	0	0	0	7
O=C(NCCCN1CCCC1=O)c1cnc(NCc2cc(Cl)ccc2Cl)nc1NC1CCNCC1	0	0	17	0	0	0	0	11	14	0
CCc1nc(-c2cccc(N(C)S(=O)(=O)c3ccccc3)c2)c(-c2ccnc(Nc3ccc(N4CCN(C(C)=O)CC4)nc3)n2)s1 [GSK1645895]	18	19	0	28	0	0	0	0	0	3
Cl.Fc1ccccc1COc1ccc(Nc2ncnc3ccc(-c4nnc(C(F)(F)F)o4)cc23)cc1Cl [GW424170]	13	0	0	2	0	18	0	0	0	8
Cl.Cl.c1ccc(-c2cc3ccncc3cc2OC2CCNCC2)cc1 [GSK1122999]	8	0	0	0	0	36	0	0	0	11
Nc1nc(-c2ccc3c(N)n[nH]c3c2)cc(N2CCCCC2)n1 [GSK2228768]	2	0	0	7	0	10	0	0	0	0
OCCOCCn1ccc2ncnc(Nc3ccc(Oc4cccc(Cl)c4)c(Cl)c3)c21	0	0	0	0	0	24	6	27	0	0
Fc1cccc(COc2ccc(Nc3ncnc4nn5ccccc5c34)cc2Cl)c1 [GW689066]	0	0	0	0	0	16	0	0	12	3
CC(C)(C)c1ccc(-n2cnc3c(N)ncnc32)cc1 [SKF-97263]	0	0	48	6	0	13	13	12	20	15
O=C(CCO)NCCn1ccc2ncnc(Nc3ccc(Oc4cccc(C(F)(F)F)c4)c(Cl)c3)c21	0	5	0	0	0	0	0	0	0	0
COc1ccc(NC(=O)c2ccc(-c3cc(-c4nnc(C)o4)ccc3C)cc2)cc1 [GW595885]	0	0	0	0	0	6	0	0	0	16
COC(=O)c1cccc(NC(=O)NCCNc2ccnc(Nc3ccc(F)cc3)n2)c1 [GSK1379883]	4	0	0	21	0	19	7	0	43	15
CN1CCC(n2cnc(-c3ccc(F)cc3)c2-c2ccnc(NC3CCNCC3)n2)CC1 [SB-229482]	0	0	0	2	0	0	5	4	0	9
COc1ccc(NC(=O)Nc2ccc(C)c(-c3ccc(C(=O)Nc4ccncc4)cc3)c2)cc1 [GSK1398475]	0	0	0	0	0	5	2	0	0	11
Nc1nc(-c2cccnc2)c(-c2ccnc3ccccc23)s1 [GW684083]	12	0	0	0	0	24	0	4	20	21
FC(F)(F)c1ccc(-c2nn3ncccc3c2-c2ccnc(Nc3cccc(C(F)(F)F)c3)n2)cc1 [GW828205]	0	0	0	0	9	2	7	33	100	8
Cl.O=S(=O)(c1cccc(F)c1)c1ccc(Nc2ncnc3cc(Br)sc23)cc1Cl [GSK306886]	44	4	0	11	0	14	13	0	0	16
O=C(Nc1n[nH]c2nc(-c3ccco3)c(Br)cc12)c1ccc(CN2CCCC2)cc1.O=C(O)[C@H](O)[C@@H](O)C(=O)O [SB-742352]	0	0	0	0	0	4	0	0	0	1
COC(=O)c1c(-c2ccccc2)c2cc(Cl)ccc2c(=O)n1Cc1ccc(S(C)(=O)=O)cc1	3	13	6	13	4	0	3	0	8	6
CC(C)N1CCC(n2cnc(-c3ccc(F)cc3)c2-c2ccnc(N)n2)CC1 [SB-223132]	0	0	4	0	16	8	0	22	10	21
O=C(Nc1ccccc1F)NC1CCN(c2ccnc(Nc3ccc(F)cc3)n2)C1 (stereo not drawn) [GSK1379722]	12	0	31	0	0	26	0	0	19	15
CC(=O)Nc1n[nH]c2ncc(-c3ccccc3)cc12 [SB-548492]	0	0	60	0	0	4	25	4	0	10
COc1ccc(Nc2nccc(N3CCC(NC(=O)Nc4ccc5c(c4)OCO5)C3)n2)cc1 (stereo not drawn) [GSK1379745]	0	0	48	0	1	33	18	9	1	32
